Assay results: the supplement of paper PMC10338343
± gives the standard deviation.

Key:
[1] = tested on: MILI (PIWIL2) piRISC loaded with L1MC piRNA (26 nt); assay: pre-steady-state target cleavage rate (min^-1); guide: L1MC piRNA 5'p-UAACUAAAUACUAUGCAAGCUGUAGG; higher = faster piRNA-guided slicing of the target
Method in brief: (§1)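 Cleave-'n-Seq: 1 nM active affinity-purified piRISC with one synthetic guide and 0.1 nM transcribed, DNA-blocked target RNA library were mixed, with or without 500 nM GTSF1 partner protein, in HEPES–potassium acetate buffer at 33 °C for 0–8 or 0–960 min. Uncleaved targets were sequenced and normalised to depth and to weakly complementary targets, three trials were pooled, and k3 was capped at 0.0001 min^-1. The pre-steady-state cleavage rate was fitted […].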

[2] = tested on: EfPiwi piRISC loaded with L1MC piRNA (26 nt); assay: pre-steady-state target cleavage rate (min^-1); auxiliary factor: 500 nM Ephydatia muelleri Gtsf1; guide: L1MC piRNA 5'p-UAACUAAAUACUAUGCAAGCUGUAGG; MIWI and MILI are mouse PIWI proteins and EfPiwi is from a freshwater sponge; tags in brackets are library labels; higher = faster piRNA-guided slicing of the target
Method in brief: as §1

[3] = auxiliary factor: 500 nM mouse GTSF1
[4] = auxiliary factor: none (no GTSF1)

| Sequence | pre-steady-state target cleavage rate [1, 3] | pre-steady-state target cleavage rate [1, 4] | pre-steady-state target cleavage rate [2] |
| --- | --- | --- | --- |
| UCCUGGAACAGCUUGCAUAGUAUUAUGUUA | 0.105 ± 0.026 | 0.00259 ± 0.0025 | 0.00324 ± 0.0021 |
| UCCUCCUACAGCUAGCAUAGUAAUUAGUUA | 0.159 ± 0.022 | 0.00372 ± 0.0022 | 0.00535 ± 0.002 |
| UCCUGGAAGAGCUUGCAAAGUAUUUAGUUA | 0.075 ± 0.012 | 0.00782 ± 0.0029 | 0.018 ± 0.005 |
| UCCUGCUAGAGCUUGCAUAGUAUAUAGUUA | 0.176 ± 0.02 | 0.00268 ± 0.0026 | 0.00471 ± 0.0017 |
| UCCUGGUACAGCUUGCAUAGUAUUUACGUUA | 0.227 ± 0.039 | 0.00544 ± 0.0036 | 0.00346 ± 0.0025 |
| UCCUGGAUCUGCUUGCAUAGUAUUUAGUUA | 0.229 ± 0.016 | 0.00944 ± 0.002 | 0.116 ± 0.023 |
| UCCUGCUACUGCUUGCAUAGUUUUUAGUUA | 0.0524 ± 0.011 | 0.00424 ± 0.0018 | 0.00399 ± 0.0017 |
| UCCUGGAUCUGCUUGCAUAGUAUUAAGUUA | 0.204 ± 0.019 | 0.00478 ± 0.0026 | 0.00735 ± 0.0037 |
| UCCUCCUACUGCAUGCAUAGUAUUUAGUUA | 0.252 ± 0.013 | 0.011 ± 0.0022 | 0.0706 ± 0.019 |
| UCCUGGAUCAGCUUGCAUAGUAUUUAAGUUA | 0.251 ± 0.025 | 0.0108 ± 0.0029 | 0.00608 ± 0.0023 |
| UCCUGCUACAGGUUGCAAAGUAUUUAGUUA | 0.143 ± 0.013 | 0.00965 ± 0.0025 | 0.0385 ± 0.0096 |
| UCCUGGUACAGCUUCGCAUAGUAUUUAGUUA | 0.274 ± 0.021 | 0.0125 ± 0.0035 | 0.038 ± 0.0086 |
| UCCUGGAACAGCAUGCAUUGUAUUUAGUUA | 0.204 ± 0.016 | 0.00901 ± 0.0024 | 0.00504 ± 0.002 |
| UCCUGCUACAGCUUGCGUAGUAUUUAGUUA | 0.206 ± 0.014 | 0.00688 ± 0.0029 | 0.0375 ± 0.011 |
| UCCUGGAUCUGCUUGCAUAGUAUUUAGUAA | 0.22 ± 0.014 | 0.00457 ± 0.0021 | 0.1 ± 0.038 |
| UCCUGGUACAGCUUGUAUAGUAUUUAGUUA | 0.242 ± 0.017 | 0.0121 ± 0.0031 | 0.0177 ± 0.0048 |
| UCCUGGAACAGCUUGCAUAGUAUUUAAGUUA | 0.195 ± 0.029 | 0.00781 ± 0.0028 | 0.0138 ± 0.0052 |
| UCCUGGUACAGCUUGCAUAGUAUUUUCUAA | 0.0489 ± 0.017 | 0.00383 ± 0.0034 | 0.0055 ± 0.0029 |
| UCCUGGAACAGCUUGGAUAGUAAUUAGUUA | 0.21 ± 0.025 | 0.00493 ± 0.0022 | 0.00719 ± 0.0026 |
| UCCUGGUACAGCUUACAUAGUAUUUAGUUA | 0.213 ± 0.02 | 0.00894 ± 0.0027 | 0.0283 ± 0.0076 |
| UCCUGCUUCAGCUUGCAUAGUAUUAAGUUA | 0.13 ± 0.02 | 0.00279 ± 0.0026 | 0.00492 ± 0.0016 |
| UCCUGGAUCAGCUUGCAUAGUAUUUAGUGUA | 0.271 ± 0.023 | 0.00832 ± 0.0026 | 0.0168 ± 0.0061 |
| UCCUGCGACAGCUUGCAUAGUAUUUAGUUA | 0.298 ± 0.016 | 0.00828 ± 0.0026 | 0.0339 ± 0.0075 |

| Sequence | pre-steady-state target cleavage rate [1, 3] | pre-steady-state target cleavage rate [1, 4] | pre-steady-state target cleavage rate [2] |
| --- | --- | --- | --- |
| UCCUGGAACAGCUUGCAAAGUAUAUAGUUA | 0.116 ± 0.013 | 0.00404 ± 0.0021 | 0.00745 ± 0.0042 |
| UCCUGGAUGUCGUUGCAUAGUAGUUUAGUUA | 0.0297 ± 0.0098 | 0.0066 ± 0.0025 | 0.0087 ± 0.005 |
| UCCUCCUACAGGUUGCAUAGUUUUUAGUUA | 0.0349 ± 0.0064 | 0.00478 ± 0.0018 | 0.00915 ± 0.0022 |
| UCCUGGUAGAGGUUGCAUAGUAUUUAGUUA | 0.185 ± 0.024 | 0.0103 ± 0.0031 | 0.00483 ± 0.0034 |
| UCCUCCUACAGCUUAGCAUAGUAUUUAGUUA | 0.314 ± 0.017 | 0.0112 ± 0.0024 | 0.0919 ± 0.025 |
| UCCUGGAUCACCUAGCAUAGUAUUUAGUUA | 0.17 ± 0.025 | 0.00435 ± 0.0029 | 0.00614 ± 0.004 |
| UCCUGGAUGUGCGUUGCAUAGUAUUUAGUUA | 0.145 ± 0.016 | 0.00925 ± 0.0032 | 0.00539 ± 0.0024 |
| UCCUGGAUCAGCUUCAUAGUAUUUAGUUA | 0.235 ± 0.012 | 0.00548 ± 0.0028 | 0.00789 ± 0.0033 |
| UCCUGCGUACAGCUUGCAUAGUAUUUAGUUA | 0.314 ± 0.021 | 0.0109 ± 0.0033 | 0.0434 ± 0.012 |
| UCCUGGUACAGCUUGCAUAGUAUAUAGUUA | 0.274 ± 0.041 | 0.00795 ± 0.0034 | 0.00533 ± 0.0027 |
| UCCUGCUAGUCCUUGCAUAGUAUUUAGUUA | 0.0977 ± 0.016 | 0.00689 ± 0.0019 | 0.00428 ± 0.0023 |
| UCCUGCUACAGCUUGCAUUGUAAUUAGUUA | 0.201 ± 0.024 | 0.00494 ± 0.0018 | 0.00519 ± 0.0025 |
| UCCUGGUACAGCUUGCAUAGUAUAUUGUUA | 0.146 ± 0.042 | 0.00411 ± 0.0035 | 0.00333 ± 0.0026 |
| UCCUGCUACAGCUUGCAUAGUAUUUAGUUG [g2:g25:cont:t1G] | 0.145 ± 0.013 | 0.0083 ± 0.0024 | 0.00685 ± 0.0019 |
| UCCUGGAUCAGCUUGCUUAGUAUUUAGUUA | 0.248 ± 0.019 | 0.0092 ± 0.0031 | 0.0228 ± 0.0071 |
| UCCUGGUACAGCUUAGCAUAGUAUUUAGUUA | 0.296 ± 0.018 | 0.0164 ± 0.0045 | 0.0188 ± 0.0058 |
| UCCUGGAUGUGUCUUGCAUAGUAUUUAGUUA | 0.072 ± 0.013 | 0.014 ± 0.004 | 0.113 ± 0.038 |
| UCCUGGAUGAGCUUGCAUAGUAUUGAGUUA | 0.164 ± 0.036 | 0.00369 ± 0.0027 | 0.00461 ± 0.0019 |
| UCCUACUACAGCUUGCAUAGUAUUUAGUUA | 0.294 ± 0.02 | 0.00883 ± 0.0027 | 0.0579 ± 0.018 |
| UCCUGGAACAGCUUGCUUAGUAUAUAGUUA | 0.241 ± 0.02 | 0.00532 ± 0.0022 | 0.0104 ± 0.0048 |
| UCCUCGUACAGCUUGCAUAGUAUUUUGUUA | 0.143 ± 0.016 | 0.00289 ± 0.0028 | 0.007 ± 0.0031 |
| UCCUGGAUGUGCUUGCAUAGUAUUUAGUUG [g2:g20:cont:t1G] | 0.179 ± 0.022 | 0.00877 ± 0.0027 | 0.00803 ± 0.0029 |
